Assay outcomes deposited in PubChem BioAssay by Broad Institute.
The list is not random: actives were taken first. Their share in the collection is about 1.8%.
LGR2 inh: Drosophila LGR2 receptor signaling inhibition; 0.35% of 380,000 active; HEK293 LGR2, CRE-luciferase, bursicon-stimulated, 4 h; AID 720647; inhibition, % at 9.99 µM;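 active = drop in luminescence signal, shown as inhibition above about 50% in the replicate tests, limit read from the data, passing the limit was not always enough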;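 note: agonist challenge used bursicon conditioned medium at about half maximal strength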
RAD52 anneal inh: RAD52 (human) annealing inhibition. inhibition, % at 18.7 µM. AID 651710. P43351. recombinant RAD52 DNA annealing, FRET fluorescence. 0.46% of 360,000 active;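 active = every replicate showing at least 50% inhibition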
EWS-Fli inh: inhibitors of EWS/Fli oncoprotein transcriptional activity. 0.67% of 350,000 active. inhibition, % at 12.6 µM. A673 NR0B1-luciferase reporter, viability-normalised. AID 651661;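 active = mean inhibition of at least 50% after viability correction, with every replicate also passing that limit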;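 note: firefly luciferase signal divided by Alamar Blue viability fluorescence both relative to DMSO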
GSIS activator: primary screen for activators of insulin secretion dependent on glucose, INS-1E cells, GLuc reporter luminescence. INS-1E GLuc reporter insulin secretion, 2-3 h. activation, % at 16.6 µM. 0.61% of 370,000 active. AID 743287;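 active = lowest replicate activation of at least 40%, so every replicate reaches that level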
RAD54 branch: RAD54 (human) branch migration inhibition; Q92698; RAD54 Holliday junction branch migration, FAM/BHQ fluorescence; inhibition, % at 10.4 µM; 0.14% of 360,000 active; AID 602329;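 active = mean normalized replicate activity at least 40 and at least half of replicates scoring 40 or more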;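 note: inhibitors cause a drop in the FAM fluorescence signal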
F508del corr: CFTR F508del correction in bronchial cells; CFBE cells, YFP halide quenching; stimulated with forskolin plus potentiator P3; % fluorescence drop versus neutral controls; activity (quench increase), % at 7.58 µM; 0.36% of 350,000 active; AID 720511;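 active = mean added fluorescence quench of at least 8% versus neutral control, with both replicates also reaching 8%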;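 note: cells transiently co-express mutant CFTR-F508del with the halide-sensitive YFP; corrector assay measuring rescue of mutant channel to the surface after 24 h compound exposure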
Numbers stand for hits; – = inactive; ? = inconclusive; · = no result given.

SMILES | LGR2 inh | RAD52 anneal inh | EWS-Fli inh | GSIS activator | RAD54 branch | F508del corr
NC(=O)c1cc(Cl)ccc1OCC(=O)NC1CC1 | – | – | – | – | – | 9.0
COc1ccc(CN(C)C[C@@H]2OCCCC[C@@H](C)Oc3ccc(NC(=O)Nc4ccc(C(F)(F)F)cc4)cc3C(=O)N([C@@H](C)CO)C[C@@H]2C)cc1 | · | – | 70 | – | – | –
C=CCOc1c(/C=N\NC(N)=O)cccc1OC | – | – | – | – | – | –
CC(C)NC(=O)Nc1ccc2c(c1)C(=O)N([C@H](C)CO)C[C@@H](C)[C@@H](CN(C)S(=O)(=O)c1ccc(F)cc1)OCCCC[C@H](C)O2 | – | – | – | – | – | –
CCN1/C(=C/c2ccc3cc(C)ccc3[n+]2CC)Sc2cc(C)ccc21 | – | – | 59.4 | – | – | –
COc1cccc(CN(C(=O)c2cc3ccccc3oc2=O)C2CCS(=O)(=O)C2)c1 (stereo not drawn) | – | – | – | – | – | –
CC1CC2(CCCC2)N(C(=O)c2ccccc2)Cc2ccccc21 (stereo not drawn) | – | – | – | – | – | –
COc1ccc2[nH]c(C(=O)N/N=C/c3ccccc3OC)cc2c1 | – | – | – | – | – | –
COc1ccc(CCNC(=O)C(C)Sc2ccc(C)cc2)cc1OC (stereo not drawn) | – | · | · | 53 | · | ·
COc1ccc(NC(=O)c2ccc(NC(=O)c3cccs3)cc2)cc1 | – | – | – | – | – | –
Cc1nnc(SCC(=O)N2CCCc3ccccc32)[nH]c1=O | · | · | · | · | – | ·
Cn1c(COc2ccc3ccccc3c2)nnc1SCC(=O)O | · | · | · | · | – | ·
Cc1cc(=O)[nH]c(SCc2cn3ccccc3n2)n1 | – | – | – | 73 | · | –
Cc1cccc(NC(=O)/C=C/c2ccc([N+](=O)[O-])s2)c1 | – | – | 67.7 | – | · | –
CC1CCC(C(C)C)C(OC(=O)C[n+]2cc(-c3ccc(Cl)cc3)n3c2CCCCC3)C1 (stereo not drawn) | – | – | – | 111 | · | ·
CCOC(=O)c1c(C)n(CC(O)CN(CC)CC)c2cc(Br)c(OC)cc12 (stereo not drawn) | – | – | – | 68 | – | –
Cc1ncc(CO)c(/C=N/NC(=S)Nc2ccc(F)cc2)c1O | – | · | · | – | · | ·
COc1ccc(/C=N/Nc2nc3ccccc3s2)cc1O | 85.9 | – | – | – | · | –
Cc1n[nH]c(=O)c2c(NC(=O)CSc3ncccn3)oc(C)c12 | – | – | – | – | · | –
COc1ccc(S(=O)(=O)N2CCc3ccccc3C2)cc1OC | – | – | – | 63 | – | –
NS(=O)(=O)c1ccc(CCNc2nn3c(-c4cccc(OC(F)(F)F)c4)cnc3s2)cc1 | – | – | – | 143 | – | 14
COc1ccc(OC)c(S(=O)(=O)N2CCN(C)CC2c2ccccc2)c1 (stereo not drawn) | – | – | – | – | – | –
Cc1ccccc1C(=O)Nc1nnc(-c2ccc(C(C)(C)C)cc2)s1 | – | · | · | 137.0 | – | ·
CN(C(=O)c1ccc(C#N)cc1)c1nnc(-c2cnccn2)s1 | – | – | – | 46.3 | – | –
Cc1c(C(=O)Nc2cccnc2Cl)oc2ccccc12 | – | – | – | – | – | –
SMILES | LGR2 inh | RAD52 anneal inh | EWS-Fli inh | GSIS activator | RAD54 branch | F508del corr
O=C(C1COc2ccccc2O1)N1CCCC1 (stereo not drawn) | · | · | · | · | – | ·
C[C@@H]1CN([C@H](C)CO)C(=O)c2cc(N(C)C)ccc2O[C@@H](C)CCCCO[C@H]1CN(C)C(=O)Nc1cccc2ccccc12 | · | – | – | · | – | –
Cc1ccc(S(=O)(=O)N(CC(=O)Nc2cccc(C)c2C)C(=O)N2CCN(C)CC2)cc1 | – | – | – | – | – | –
O=C(CN1C(=O)c2ccccc2S1(=O)=O)c1ccc(Cl)cc1Cl | 103 | – | · | – | – | –
COc1ccccc1CNc1nc(NCc2ccccc2OC)c2sccc2n1 | – | – | – | – | – | –
COCCn1c(C)cc(C(=O)COC(=O)c2cc3c(s2)CCC3)c1C | · | · | · | – | – | ·
CCCCNc1c2c3c(cccc3n(C)c1=O)C(=O)c1ccccc1-2 | · | · | · | · | – | ·
Cc1ccc2c(c1)C=CC(C#N)N2C(=O)c1ccccc1 (stereo not drawn) | – | – | ? | 50 | · | ·
CC(C)c1ccc(N(CC(=O)NC2CCCCC2)C(=O)CNC(=O)c2ccco2)cc1 | – | – | – | – | – | –
COCc1cn(CC[C@H]2CC[C@@H](NC(=O)Nc3ccc(C(F)(F)F)cc3)[C@@H](CO)O2)nn1 | – | – | · | – | – | –
Cc1ccccc1Oc1cc(-n2ncc(Cl)c(Cl)c2=O)ncn1 | 101.4 | – | – | – | – | ·
O=C(CN1CCN(S(=O)(=O)c2ccc(Cl)c(Cl)c2)CC1)N1CCCC1 | – | – | – | – | – | 11
